“And” between values parts separate entries of the source, which are not always exact repeats. Identical values can stand only once. Where a structure was tested more than once in an assay, its records may differ in their call. The source made the active and inactive calls. Rule for the calls: active = hit-call score of the fitted dose curve at least 0.9, where 1 is the maximum; inactive = score below 0.9.

Tested on in one experiment: not listed separately
Description: ATG_BRE_CIS: Attagene CIS-FACTORIAL HepG2 Assay for human Bone Morphogenetic Protein (BMP) Response Element (BRE) (AID 2282933). As to conditions: HepG2 BMP response element reporter, Attagene transcription factor profiling; actives raise or lower the signal. The gist of the method:
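Endogenous transcription factor activity at a BMP response element was monitored in transfected HepG2 cells 24 h after dosing. Fluorescent RT-PCR products were resolved by capillary electrophoresis, and activity was fitted in both directions versus DMSO.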
Turning to `CC1=CC(=O)/C(=C(/C)O)C(=O)O1`, the outcome was inactive.
Take `Cc1oc2c(NC(=O)c3c(Cl)cccc3Cl)cccc2c1C(C)(C)O`: the AC50 (in general, the concentration at which the activity in the assay is half-maximal) was 152 µM (active).
For `CCCCCCCCCC(=O)O`, the molecule was classed as inactive.
With `COc1ccc2cc(S(=O)(=O)N[C@H](CC(=O)N[C@H](Cc3ccc(CN4[C@H](C)CCC[C@@H]4C)cc3)C(=O)N(C)C(C)C)c3ccc4c(c3)OCO4)ccc2c1`, the AC50 was 11 µM (active).
For `c1ccc2n[nH]nc2c1`, the molecule was classed as inactive.
The same measure, in the same setting: to `CN1C(=O)CC[C@H]1c1cccnc1` belongs “inactive”; to `O=C(O)Cn1c(=O)n(Cc2ccc(Br)cc2F)c(=O)c2ccc(Cl)cc21`, “inactive”.
As to `CCCCCCCCCCCCO`, the result was inactive.
The same measure, in the same setting: as for `COc1cc(C(=O)NC2CCN(C)CC2)ccc1Nc1ncc2c(n1)N(C1CCCC1)CC(F)(F)C(=O)N2C`, the entry is “inactive”.
Still for that read-out and setting: to `O=C(OCCCCCCOC(=O)c1ccccc1)c1ccccc1` belongs “inactive”.
`CC(C)(C)c1csc(-c2cc3cc(OCc4ccccc4CC(=O)O)ccc3o2)n1`: the AC50 is 57.6 µM (active).
Consider `O=C=NCCCCCCN=C=O`, for which the molecule was called inactive.
With `O=C1c2ccccc2C(=O)N1CCc1noc(-c2ccc(CN3CCCCCC3)s2)n1`, the AC50 was 56.6 µM (active).
Turning to `CCCCCCCCCCCC[N+](C)(C)C`, the AC50 is 33.4 µM (active) and 27.1 µM (active).
As for `CC(=O)N1CCN(c2ccc(OC[C@H]3CO[C@](Cn4ccnc4)(c4ccc(Cl)cc4Cl)O3)cc2)CC1`, the AC50 is 28.6 µM (active).
As for `NCc1cccc(C2CCN(C(=O)c3ccc(C#Cc4ccccc4F)o3)CC2)c1`, the molecule was called inactive.
On the same count and under the same terms, to `O=C1O[C@H]([C@@H](O)CO)C(O)=C1O` belongs “inactive”.
Turning to `Cc1occc1C(=O)Nc1ccc(C(=O)N2CCC(F)(F)/C(=C\C(=O)N3CCC(N4CCCCC4)CC3)c3ccccc32)cc1`, the half-maximal activity concentration (AC50) is 13.2 µM (active).
As for `CC(C)(C)c1cc(/C=C2\SC(N)=NC2=O)cc(C(C)(C)C)c1O`, the call was inactive.
On the same count and under the same terms, as for `CCCC(=O)OCCC(C)C`, the entry is “inactive”; as for `Cc1ncc(CO)c(CO)c1O`, “inactive”; as for `CCN(CC)C(=O)c1cc(S(=O)(=O)Cc2ccccc2)c(N2CCC(c3ccccc3)CC2)cc1N(CC)CCN(C)C`, “inactive”.
Turning to `CCCCOC(=O)CC(CC(=O)OCCCC)(OC(C)=O)C(=O)OCCCC`, the AC50 is 42.6 µM (active) and the molecule was called inactive.
On to `Cc1ccc2oc(CN(Cc3ccccc3)C(=O)Nc3c(F)cc(F)cc3F)c(-c3ccc(Cl)cc3)c2c1`, for which the outcome was inactive.
For the molecule `CCCCCCCCOC(=O)c1cc(O)c(O)c(O)c1`, the outcome was inactive.
The same measure, in the same setting: as for `O=c1[nH]sc2ccccc12`, the entry is “inactive”.
Consider `CCCCCCCCOc1ccc(C(=O)c2ccccc2)c(O)c1`, for which the outcome was inactive.
The same measure, in the same setting: to `CN1C(=O)N(c2ccccc2Br)Cc2cnc(Nc3ccc4c(c3)OCC(CO)O4)nc21` (configuration not stated) belongs “inactive”.
On to `Clc1ccccc1C(c1ccccc1)(c1ccccc1)n1ccnc1`, for which the AC50 is 11.1 µM (active).
Regarding `CC(O)CC(C)(C)O` (configuration not stated), the result was inactive.
The same measure, in the same setting: to `CCOC(=O)O[C@H](C)OC(=O)c1ccc2c(c1)cc(C(=O)NC1CCN(C(C)C)CC1)n2Cc1cc(-c2ccc(Cl)s2)on1` belongs “inactive”; to `O=CCCCC=O`, “inactive”.
For the molecule `CC(C)(c1cc(Br)c(O)c(Br)c1)c1cc(Br)c(O)c(Br)c1`, the AC50 was 46.6 µM (active) and the result was inactive.
On to `Cc1cccc2ccccc12`, for which the molecule was classed as inactive.
In the case of `CC(C)(O)c1ccc(CNC(=O)c2cccnc2Oc2ccc3nonc3c2)cc1`, the molecule was called inactive.
Still for that read-out and setting: as for `CCO[Si](CCCNC(N)=O)(OCC)OCC`, the entry is “inactive”.
For the molecule `C[C@]12CC[C@@H]3c4ccc(O)cc4CC[C@H]3[C@@H]1CCC2=O`, the molecule was called inactive.
As for `COc1cccc([C@H](O)C2CCN(CCc3ccc(F)cc3)CC2)c1OC`, the result was inactive.

The next experiment deals with Retinoic acid receptor alpha (Homo sapiens) (UniProt P10276). Description: ATG_DR5_RAR_CIS: Attagene CIS-FACTORIAL HepG2 Assay for human Retinoic Acid Receptor Alpha (RARE), DR5 submotif (AID 2282934).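 For AC50: reporter responds to endogenous RAR alpha beta and gamma in HepG2 not RARA alone.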 As to conditions: HepG2 Attagene cis-factorial RARE DR5 reporter, mRNA; actives raise or lower the signal. The gist of the method: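 Endpoint fitted in both directions relative to DMSO as negative control. It reflects DR5 cis-element reporter mRNA induction in transiently transfected HepG2 cells, measured 24 h after dosing through RT-PCR and fluorescent capillary electrophoresis.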
Sequence of Retinoic acid receptor alpha (Homo sapiens) (P10276 whole entry, looked up): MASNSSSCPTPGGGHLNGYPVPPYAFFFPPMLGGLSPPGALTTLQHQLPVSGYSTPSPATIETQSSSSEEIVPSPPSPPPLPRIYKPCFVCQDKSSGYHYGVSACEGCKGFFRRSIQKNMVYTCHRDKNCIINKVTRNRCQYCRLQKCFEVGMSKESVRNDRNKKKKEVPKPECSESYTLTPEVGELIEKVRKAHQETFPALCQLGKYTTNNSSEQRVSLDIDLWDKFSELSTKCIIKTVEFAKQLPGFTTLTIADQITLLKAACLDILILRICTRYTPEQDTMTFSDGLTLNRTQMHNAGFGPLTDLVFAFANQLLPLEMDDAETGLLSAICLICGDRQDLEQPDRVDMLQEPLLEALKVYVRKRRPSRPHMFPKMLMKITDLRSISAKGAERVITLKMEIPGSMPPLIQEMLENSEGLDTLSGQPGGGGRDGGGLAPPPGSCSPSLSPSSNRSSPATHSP
For `CC1=CC(=O)/C(=C(/C)O)C(=O)O1`, the molecule was called inactive.
Consider `Cc1oc2c(NC(=O)c3c(Cl)cccc3Cl)cccc2c1C(C)(C)O`, for which the AC50 was 3.06 µM (active).
For `CCCCCCCCCC(=O)O`, the call was inactive.
Still for that read-out and setting: as for `COc1ccc2cc(S(=O)(=O)N[C@H](CC(=O)N[C@H](Cc3ccc(CN4[C@H](C)CCC[C@@H]4C)cc3)C(=O)N(C)C(C)C)c3ccc4c(c3)OCO4)ccc2c1`, the entry is “inactive”; as for `c1ccc2n[nH]nc2c1`, “inactive”.
The same measure, in the same setting: to `O=C(O)Cn1c(=O)n(Cc2ccc(Br)cc2F)c(=O)c2ccc(Cl)cc21` belongs “inactive”.
Regarding `CCCCCCCCCCCCO`, the outcome was inactive.
On to `COc1cc(C(=O)NC2CCN(C)CC2)ccc1Nc1ncc2c(n1)N(C1CCCC1)CC(F)(F)C(=O)N2C`, for which the AC50 is 0.51 µM (active).
As to `O=C(OCCCCCCOC(=O)c1ccccc1)c1ccccc1`, the molecule was classed as inactive.
Same read-out and setting: to `CC(C)(C)c1csc(-c2cc3cc(OCc4ccccc4CC(=O)O)ccc3o2)n1` belongs “inactive”.
Still for that read-out and setting: as for `O=C=NCCCCCCN=C=O`, the entry is “inactive”.
Still for that read-out and setting: as for `O=C1c2ccccc2C(=O)N1CCc1noc(-c2ccc(CN3CCCCCC3)s2)n1`, the entry is “inactive”; as for `CCCCCCCCCCCC[N+](C)(C)C`, “inactive”.
Turning to `CC(=O)N1CCN(c2ccc(OC[C@H]3CO[C@](Cn4ccnc4)(c4ccc(Cl)cc4Cl)O3)cc2)CC1`, the molecule was called inactive.
Same read-out and setting: to `NCc1cccc(C2CCN(C(=O)c3ccc(C#Cc4ccccc4F)o3)CC2)c1` belongs “inactive”; to `Cc1occc1C(=O)Nc1ccc(C(=O)N2CCC(F)(F)/C(=C\C(=O)N3CCC(N4CCCCC4)CC3)c3ccccc32)cc1`, “inactive”; to `CC(C)(C)c1cc(/C=C2\SC(N)=NC2=O)cc(C(C)(C)C)c1O`, “inactive”.
Same read-out and setting: as for `CCCC(=O)OCCC(C)C`, the entry is “inactive”; as for `CCN(CC)C(=O)c1cc(S(=O)(=O)Cc2ccccc2)c(N2CCC(c3ccccc3)CC2)cc1N(CC)CCN(C)C`, “inactive”; as for `Cc1ccc2oc(CN(Cc3ccccc3)C(=O)Nc3c(F)cc(F)cc3F)c(-c3ccc(Cl)cc3)c2c1`, “inactive”.
Same read-out and setting: as for `CCCCCCCCOC(=O)c1cc(O)c(O)c(O)c1`, the entry is “inactive”; as for `O=c1[nH]sc2ccccc12`, “inactive”.
As for `CCCCCCCCOc1ccc(C(=O)c2ccccc2)c(O)c1`, the outcome was inactive.
On the same count and under the same terms, to `CN1C(=O)N(c2ccccc2Br)Cc2cnc(Nc3ccc4c(c3)OCC(CO)O4)nc21` (configuration not stated) belongs “inactive”; to `Clc1ccccc1C(c1ccccc1)(c1ccccc1)n1ccnc1`, “inactive”.
On the same count and under the same terms, as for `CC(O)CC(C)(C)O` (configuration not stated), the entry is “inactive”.
As to `CCOC(=O)O[C@H](C)OC(=O)c1ccc2c(c1)cc(C(=O)NC1CCN(C(C)C)CC1)n2Cc1cc(-c2ccc(Cl)s2)on1`, the AC50 was 42.2 µM (active).
With `CC(C)(c1cc(Br)c(O)c(Br)c1)c1cc(Br)c(O)c(Br)c1`, the AC50 was 25.6 µM (active) and 14.2 µM (active).
With `Cc1cccc2ccccc12`, the call was inactive.
Still for that read-out and setting: as for `CC(C)(O)c1ccc(CNC(=O)c2cccnc2Oc2ccc3nonc3c2)cc1`, the entry is “inactive”.
The same measure, in the same setting: to `CCO[Si](CCCNC(N)=O)(OCC)OCC` belongs “inactive”; to `COc1cccc([C@H](O)C2CCN(CCc3ccc(F)cc3)CC2)c1OC`, “inactive”.

The values are drawn from PubChem BioAssay (EPA / NIEHS).
